Source: PubChem BioAssay (several laboratories)
GDH-TPI counter-1 – GDH-TPI coupling enzyme inhibitors, primary screen, artefact control for M. tuberculosis FBA inhibitor project, biochemical, absorbance, full deck | actives 1.2% (n = 360,000) | GDH-TPI coupled enzyme counterscreen, NADH absorbance | inhibition, % at 4.8 µM; in the data active = inhibition above about 30%;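 also: 0% = DMSO wells and 100% = wells lacking the enzyme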
FBA Mtb inh – Mtb FBA enzyme inhibitors, primary screen, biochemical, fluorescence, strain H37Rv; AID 588726, 2011; inhibition, % at 1 µM; purified M. tuberculosis FBA, fluorescence read-out; actives 2.3% (n = 360,000); Fructose-bisphosphate aldolase (Mycobacterium tuberculosis (strain ATCC 25618 / H37Rv)), …;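 also: 0% = vehicle and 100% = reference inhibitor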
Target sequence (P9WQA3 whole entry, looked up): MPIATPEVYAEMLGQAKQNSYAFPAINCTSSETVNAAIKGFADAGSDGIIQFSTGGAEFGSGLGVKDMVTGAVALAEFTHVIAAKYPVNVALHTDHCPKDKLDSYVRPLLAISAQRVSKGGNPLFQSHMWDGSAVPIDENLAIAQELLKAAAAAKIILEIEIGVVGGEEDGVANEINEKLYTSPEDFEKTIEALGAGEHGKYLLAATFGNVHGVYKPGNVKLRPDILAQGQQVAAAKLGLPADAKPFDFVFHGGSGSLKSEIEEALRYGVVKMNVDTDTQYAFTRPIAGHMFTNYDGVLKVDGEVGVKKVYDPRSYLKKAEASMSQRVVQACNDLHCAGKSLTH
FadD28 FP inh – inhibitors of FadD28 bisubstrate probe binding, primary screen, biochemical, fluorescence polarization, single point; Mycobacterium tuberculosis FadD28 fatty-acid-AMP ligase; inhibition, % at 12.5 µM; actives 0.22% (n = 360,000); AID 588549, 2011; in the data active = inhibition above about 8.5%, passing the limit was not always enough
3CLpro inhibitor – SARS-CoV 3CLpro protease inhibitors, primary screen, biochemical, quenched FRET. recombinant SARS-CoV 3CLpro, quenched FRET peptide cleavage. actives 0.14% (n = 290,000). inhibition, % at 6 µM; in the data active = inhibition above about 12%
BioA inh – M. tuberculosis BioA enzyme inhibitors, primary screen, biochemical, plate reader, single point, HTS. actives 0.096% (n = 360,000). AID 602481, 2012. inhibition, % at 9.99 µM. purified M. tuberculosis BioA enzyme. 7,8-diaminopelargonic acid synthase BioA (Mycobacterium tuberculosis); in the data active = inhibition above about 40%
Mtb FBA inh conf – M. tuberculosis aldolase blockers, biochemical, fluorescence, strain H37Rv, confirmation. shares compounds with FBA Mtb inh. purified M. tuberculosis FBA, fluorescence read-out. inhibition, % at 1 µM. actives 78% (n = 5,600). AID 651616, 2012;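 also: 0% = vehicle wells and 100% = reference inhibitor wells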
GDH-TPI counter-2 – GDH-TPI coupling enzyme inhibitors, artefact control for M. tuberculosis FBA inhibitor project, biochemical, fluorescence, high throughput; shares compounds with FBA Mtb inh; GDH-TPI coupled enzyme counterscreen; inhibition, % at 1 µM; actives 81% (n = 5,600); AID 652141, 2013; in the data active = inhibition above about 10%
Starred values were filed as active, the others as inactive; u = inconclusive; x = no result shown; + = active, no number. In the library only some 3.1% were active in any assay of this set; here they are far more common. Rule as the data show it, unless noted: active = inhibition above about 27%; inactive = the rest.

SMILES | GDH-TPI counter-1 | FBA Mtb inh | FadD28 FP inh | 3CLpro inhibitor | BioA inh | Mtb FBA inh conf | GDH-TPI counter-2
CCCNC(=O)C[C@H]1C[C@@H]2c3cc(NC(=O)CC4CC4)ccc3O[C@@H]2[C@@H](CO)O1 | x | x | x | x | -1.4 | x | x
COc1ccc(-c2nnc(-c3cc(OC)c(OC)c(OC)c3)o2)cc1OC | 19.9 | 88.6* | 0.1 | -6.5 | -1.6 | 39.6* | 28.4*
CO[C@@H]1CN(C)C(=O)c2cc(NS(C)(=O)=O)ccc2OC[C@H](C)N(C)C[C@H]1C | x | x | x | x | -5.5 | x | x
COc1cccc2[nH]c(C(=O)NCC3CCCO3)cc12 (configuration not stated) | -6.6 | 32.3* | -0.5 | 0.1 | -2.0 | 125.9* | 97.2*
O=C(NN=Cc1cc(Br)c(O)c(Br)c1)c1ccccc1NS(=O)(=O)c1cccs1 | 47.6* | 79.2* | u | x | 1.2 | 165.1* | 135.0*
COc1ccc(NC(=S)NN2C(C)CCCC2C)cc1 (configuration not stated) | 1.1 | -1.1 | -2.0 | 1.5 | -1.5 | x | x
C[C@@H]1CN([C@H](C)CO)C(=O)c2cccc(NC(=O)Nc3ccccc3)c2O[C@@H]1CN(C)C | x | x | x | x | -0.1 | x | x
O=C(Nc1nc(-c2ccccc2)cs1)c1ccc2c(c1)S(=O)(=O)c1ccccc1C2=O | -2.0 | 83.8* | 0.8 | -9.7 | x | + | 157.7*
CCOC(=O)COc1c(OC)cc(Cl)cc1C1Nc2ccccc2C(=O)N1c1ccccc1 (configuration not stated) | 6.0 | 38.6* | -2.4 | 2.5 | -0.1 | 144.0* | 117.8*
CCOC(=O)C1CCN(C(=O)Cn2cnc3sc(C)c(S(=O)(=O)N4CCC(C)CC4)c3c2=O)CC1 | -1.8 | 77.8* | 0.6 | -1.9 | -1.0 | 185.7* | 142.8*
COC(=O)c1c(-c2ccc(N(C)C)cc2)sc2ccc(OC)cc12 | 8.5 | 88.8* | -2.5 | x | -4.2 | + | 157.8*
Cn1cccc1Cc1nnc(SCC(=O)Nc2ccc3c(c2)OCCO3)n1-c1ccc(F)cc1 | -11.9 | 0.3 | -2.1 | 0.1 | 1.4 | x | x
COCCNC(=O)/C(C#N)=C/c1c(N2CCN(C)CC2)nc2c(C)cccn2c1=O | 16.4 | 80.8* | -1.6 | -2.0 | 0.5 | 96.0* | 84.3*
C[C@@H]1CN([C@@H](C)CO)C(=O)Cc2cc(NC(=O)Nc3ccc(F)cc3)ccc2O[C@H]1CN(C)C(=O)Nc1ccccc1 | x | x | x | x | 0.4 | x | x
COCCNC(=S)N(CCN(C)C)Cc1cc2cc3c(cc2[nH]c1=O)OCO3 | 10.0 | 26.5 | -1.5 | -1.2 | -1.4 | x | x
O=C(CN1CCOCC1)NCC[C@H]1CC[C@H](NC(=O)c2ccccc2F)[C@@H](CO)O1 | x | x | x | x | -2.1 | x | x
C[C@@H]1CN([C@@H](C)CO)S(=O)(=O)c2ccc(-c3ccccc3)cc2O[C@H]1CN(C)S(C)(=O)=O | x | x | x | x | -0.9 | x | x
CCOC(=O)C(=CN=C(N)Nc1nc2ccccc2o1)C(=O)OCC | 15.7 | 31.5* | 0.1 | 0.2 | -2.4 | 29.4* | 22.6*
O=C(NCCCO)/C(=C/c1ccc(-c2cccc([N+](=O)[O-])c2)o1)NC(=O)c1ccccc1 | 28.4 | 0.4 | 0.1 | 2.0 | 1.7 | x | x
CC(C)(C)c1cc(NCCCn2ccnc2)n2ncc(-c3ccc(Cl)cc3)c2n1 | 14.1 | 60.9* | -2.7 | -3.0 | x | 59.8* | 41.1*
Cc1ccc(S(=O)(=O)N[C@@H]2C=C[C@H](CC(=O)NCc3ccncn3)O[C@@H]2CO)cc1 | x | x | x | x | -6.6 | x | x
COc1ccccc1-c1sc2cc3c(cc2c1C#Cc1cncn1C)OCO3 | 10.0 | 47.5* | -22.4 | x | -3.2 | 88.4* | 61.0*
N=C1C(c2nc3ccccc3[nH]2)=C(O)CN1c1ccc(F)cc1 | 0.5 | 2.9 | 0.3 | 1.1 | -0.7 | x | x
Cc1nc(-c2cn[nH]c2)c2cc(C)oc2n1 | -4.9 | 26.9* | -3.4 | -0.5 | 0.3 | 133.6* | 109.9*
COc1ccc2c(c1OC)C(=O)OC2 | 5.6 | 15.4 | -1.4 | 2.7 | 0.8 | x | x
